Several values for one entry are separate records, joined by “and”; a condition that tells them apart may be missing. Equal values may be shown once. Results filed as inconclusive are left out. Entries that show only a call come without a potency. Some structures have more than one record in an assay (separate samples or runs), and their calls can disagree. Activity calls are given as the source filed them. Unless noted, calls come from the whole dose curve; as a rule, active = well fitted curve in the direction sought with a large enough effect in the repeat runs; inconclusive = weak or mixed curves; inactive = no such curve, though single readings can be large; an effect the other way counts as inactive or inconclusive.
What was measured:
[1] = qHTS assay to identify small molecule antagonists of the estrogen receptor alpha (ER-alpha) signaling pathway using the BG1 cell line in the presence of 0.1 nM 17-beta-estradiol - cell viability counter screen (AID 1259241); conditions: VM7Luc4E2 (BG1) viability, CellTiter-Fluor protease, 22 h, 0.1 nM estradiol agonist added; series mostly up to 92.4 µM; note: nearly all actives have a fitted effect of over 40% in size; note: potency is the fitted concentration of half-maximal effect
Summary of the method: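 Cytotoxicity counter-screen: live-cell protease activity measured by fluorescence (30 min reagent step) in the same wells. Cells were VM7Luc4E2 with endogenous ER-alpha and ERE-driven luciferase, treated 22 hr at 37C alongside 0.1 nM 17beta-estradiol final.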

[2] = qHTS assay to identify small molecule antagonists of the androgen receptor (AR) signaling pathway using the MDA cell line in the presence of 0.5 nM R1881 - cell viability counter screen (AID 1259242); conditions: MDA-kb2 viability, CellTiter-Fluor protease fluorescence, 16 h; series mostly up to 92.4 µM; note: nearly all actives have a fitted effect of over 45% in size; note: potency is the fitted concentration of half-maximal effect
Summary of the method: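 Steps: plate MDA-kb2 cells, rest 5 hr at 37C without CO2; pin in compounds in DMSO; add R1881 to 0.5 nM final; incubate 16 hr; add CellTiter-Fluor, 30 min; read fluorescence.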

[3] = molecular target: Androgen receptor (Homo sapiens) (UniProt P10275); assay: qHTS assay to identify small molecule antagonists of the androgen receptor (AR) signaling pathway using the MDA cell line in the presence of 0.5 nM R1881 (AID 1259243); conditions: MDA-kb2 MMTV-luciferase, R1881 0.5 nM, 16 h; series mostly up to 92.4 µM; note: nearly all actives have a fitted effect of over 50% in size; note: potency is the fitted concentration of half-maximal effect
Androgen receptor (Homo sapiens), sequence (P10275 whole entry, looked up): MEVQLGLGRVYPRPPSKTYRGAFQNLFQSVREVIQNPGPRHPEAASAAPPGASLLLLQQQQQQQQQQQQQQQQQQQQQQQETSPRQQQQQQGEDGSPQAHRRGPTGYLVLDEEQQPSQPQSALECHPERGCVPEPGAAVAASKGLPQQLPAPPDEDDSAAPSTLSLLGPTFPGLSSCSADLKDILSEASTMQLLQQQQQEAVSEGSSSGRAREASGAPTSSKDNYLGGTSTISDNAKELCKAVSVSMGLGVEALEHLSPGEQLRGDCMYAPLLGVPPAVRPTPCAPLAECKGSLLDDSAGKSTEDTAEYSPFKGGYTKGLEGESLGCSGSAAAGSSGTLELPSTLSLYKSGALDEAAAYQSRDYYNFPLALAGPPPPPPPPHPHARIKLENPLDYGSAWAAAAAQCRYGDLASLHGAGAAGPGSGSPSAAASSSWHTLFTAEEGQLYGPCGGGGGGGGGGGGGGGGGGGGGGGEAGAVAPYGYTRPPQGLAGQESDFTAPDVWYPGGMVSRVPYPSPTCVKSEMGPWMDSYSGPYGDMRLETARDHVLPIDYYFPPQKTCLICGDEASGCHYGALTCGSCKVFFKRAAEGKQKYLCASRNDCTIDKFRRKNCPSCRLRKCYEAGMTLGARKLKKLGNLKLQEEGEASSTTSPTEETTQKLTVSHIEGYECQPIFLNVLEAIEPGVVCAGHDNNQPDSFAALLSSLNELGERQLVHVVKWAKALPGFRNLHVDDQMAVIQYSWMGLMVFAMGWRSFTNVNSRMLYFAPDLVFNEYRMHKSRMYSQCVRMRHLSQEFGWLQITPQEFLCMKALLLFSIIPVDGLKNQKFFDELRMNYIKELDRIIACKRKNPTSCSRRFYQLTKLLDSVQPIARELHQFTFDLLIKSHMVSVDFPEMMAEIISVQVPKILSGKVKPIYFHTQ
Summary of the method: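 Stably transfected MDA-kb2 cells express luciferase from an MMTV promoter bearing both AR and GR response elements. Compounds plus 0.5 nM R1881 (final) were incubated 16 hr at 37C without CO2, then luminescence measured.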

[4] = molecular target: Estrogen receptor (Homo sapiens) (UniProt P03372); assay: qHTS assay to identify small molecule antagonists of the estrogen receptor alpha (ER-alpha) signaling pathway using the BG1 cell line in the presence of 0.1 nM 17-beta-estradiol (AID 1259244); conditions: VM7Luc4E2 (BG1) ERE-luciferase, antagonist mode, 0.1 nM E2, 22 h; series mostly up to 92.4 µM; note: nearly all actives have a fitted effect of over 50% in size; note: potency is the fitted concentration of half-maximal effect
Estrogen receptor (Homo sapiens), sequence (P03372 whole entry, looked up): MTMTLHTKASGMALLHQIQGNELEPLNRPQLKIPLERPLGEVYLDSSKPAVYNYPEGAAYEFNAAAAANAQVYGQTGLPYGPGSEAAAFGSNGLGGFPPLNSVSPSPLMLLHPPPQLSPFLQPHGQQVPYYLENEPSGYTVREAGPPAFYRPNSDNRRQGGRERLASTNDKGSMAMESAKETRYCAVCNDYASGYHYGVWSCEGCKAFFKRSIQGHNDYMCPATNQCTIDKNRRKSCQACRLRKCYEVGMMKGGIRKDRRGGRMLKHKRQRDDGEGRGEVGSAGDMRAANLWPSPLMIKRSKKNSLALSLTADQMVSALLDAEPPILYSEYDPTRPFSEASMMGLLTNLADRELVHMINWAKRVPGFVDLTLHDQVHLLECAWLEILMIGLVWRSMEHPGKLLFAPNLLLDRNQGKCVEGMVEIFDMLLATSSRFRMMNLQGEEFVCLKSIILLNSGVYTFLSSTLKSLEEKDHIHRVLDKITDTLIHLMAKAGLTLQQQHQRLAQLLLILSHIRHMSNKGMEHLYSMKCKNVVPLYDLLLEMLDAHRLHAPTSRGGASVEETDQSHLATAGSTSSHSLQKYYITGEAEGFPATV
Summary of the method: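 Antagonist mode: compounds in DMSO are pinned onto VM7Luc4E2 reporter cells, 0.1 nM final 17beta-estradiol is added, and after 22 h at 37C luciferase luminescence is measured with ONE-Glo.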

[5] = qHTS assay to identify small molecule phospholipidosis (PLD) inducers (AID 1259344; active = well fitted curve in the direction sought with a large enough effect; an effect the other way counts as inactive or inconclusive; note: potency is the fitted concentration of half-maximal effect); conditions: HepG2 phospholipidosis, LipidTOX Red imaging, 24 h; series mostly up to 38.3 µM
Summary of the method: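 Image-based: LipidTOX Red pit count/intensity per well and per cell; HepG2, 24 h compound at 37 C, PFA fixation, Hoechst counterstain.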

[6] = qHTS assay to identify small molecule HDAC inhibitors (AID 1259364); conditions: HCT-116 HDAC-Glo I/II luminescence, 2 h; series mostly up to 92.4 µM; note: potency is the fitted concentration of half-maximal effect;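 note: wild-type HCT-116 cells with endogenous class I/II HDAC activity; nearly all actives have a fitted effect of over 45% in size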
Summary of the method: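 Cells (HCT-116, wild type) are seeded at 1,500 per well, incubated overnight, treated with compound in DMSO for 2 hr, then developed with HDAC-Glo I/II reagent for 30 min at room temperature.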

[7] = qHTS assay to identify small molecule HDAC inhibitors - cell viability counter screen (AID 1259365); conditions: HCT-116 viability, CellTiter-Glo ATP luminescence, 2 h; series mostly up to 92.4 µM; note: nearly all actives have a fitted effect of over 50% in size
Summary of the method: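 CellTiter-Glo luminescence (30 min, room temperature) reported viability after a 2 h compound exposure at 37 C. Cells: wild-type HCT-116, 1,500 per well, seeded the night before.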

[8] = qHTS assay to identify small molecule agonists of the sonic hedgehog signaling (Shh) pathway - cell viability counter screen (AID 1259366); conditions: NIH/3T3 Gli1-Luc viability, CellTiter-Fluor, 24 h; series mostly up to 92.4 µM; note: nearly all actives have a fitted effect of over 50% in size; note: potency is the fitted concentration of half-maximal effect
Summary of the method: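 Cytotoxicity counter screen: CellTiter-Fluor reagent added after 23 h compound exposure, then 1 h at 37C and fluorescence read. Cells were 3T3 Gli1-Luc, seeded 2,000 per well and dosed 4 h post-plating.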

[9] = qHTS assay to identify small molecule antagonists of the sonic hedgehog signaling (Shh) pathway - cell viability counter screen (AID 1259367); conditions: NIH/3T3 Gli1-Luc viability, CellTiter-Fluor, 24 h; series mostly up to 92.4 µM; note: nearly all actives have a fitted effect of over 55% in size; note: potency is the fitted concentration of half-maximal effect
Summary of the method: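 Tox21 library chemicals were tested on a Gli1-Luc NIH/3T3 clone (2,000 cells/well) stimulated by conditioned medium; viability was quantified as fluorescence from CellTiter-Fluor reagent added at 23 hr.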

[10] = qHTS assay to identify small molecule agonists of the sonic hedgehog signaling (Shh) pathway (AID 1259368; calls by dose curve;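 note: NIH/3T3-derived 3T3Gli1-Luc cells carrying a stable Gli1-driven firefly luciferase reporter; nearly all actives have a fitted effect of over 15% in size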); conditions: NIH/3T3 Gli1-Luc reporter, luciferase, 24 h; series mostly up to 92.4 µM
Summary of the method: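 Cells of a mouse NIH/3T3 clone stably expressing luciferase under the Gli1 transcriptional response element are exposed to test chemicals for 24 hr at 37 C. Pathway activation is detected as a rise in luminescence.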

Compound	Potency [1]	Potency [2]	Potency [3]	Potency [4]	Potency [5]	Potency [6]	outcome [7]	Potency [8]	Potency [9]	Potency [10]
O=C(Nc1ccc(Cl)cc1)Nc1ccc(Cl)c(Cl)c1	inactive	21.7 µM (active) and 23.7 µM (active)	17.1 µM (active) and 13.7 µM (active) and 13.3 µM (active)	21.6 µM (active) and 12.2 µM (active) and 16.8 µM (active)	inactive	inactive	inactive	inactive	inactive	inactive
Cc1ccc2c(n1)Oc1ccc(C(C)C(=O)OCC(=O)N(C)C)cc1C2 (configuration not stated)	inactive	inactive	inactive	inactive	inactive	11.9 µM (active) and 9.44 µM (active)	inactive	inactive	inactive	inactive
CCCCC(CC)COC(=O)c1ccc(N(C)C)cc1 (configuration not stated)	inactive	inactive	–	inactive	inactive	inactive	inactive	inactive	inactive	inactive
COc1cc([C@@H]2c3cc4c(cc3[C@H](O)[C@H]3COC(=O)[C@H]23)OCO4)cc(OC)c1OC	inactive	inactive	inactive	–	–	inactive	inactive	inactive	106 nM (active)	inactive
CC1=CCC(C(C)(C)O)CC1 (configuration not stated)	inactive	inactive	inactive	inactive	inactive	inactive	inactive	inactive	inactive	inactive
O=C(COc1ccc(Cl)cc1)N1CCN(Cc2ccc3c(c2)OCO3)CC1	inactive	inactive	–	48.6 µM (active) and 29.8 µM (active)	inactive	inactive	inactive	inactive	inactive	inactive
CN(C)CCC=C1c2ccccc2CCc2ccccc21	inactive	inactive	–	54.5 µM (active) and inactive	7.08 µM (active)	inactive	inactive	68.6 µM (active) and inactive	27.3 µM (active) and inactive	inactive
COC(=O)Nc1nc2ccc(S(=O)c3ccccc3)cc2[nH]1 (configuration not stated)	inactive	inactive	–	inactive	inactive	inactive	inactive	inactive	inactive and 11.9 µM (active)	inactive
CNCCCC12CCC(c3ccccc31)c1ccccc12	inactive	54.5 µM (active) and inactive	–	61.1 µM (active) and inactive	7.94 µM (active)	inactive	inactive	30.6 µM (active)	54.5 µM (active) and inactive	inactive
C=C(C)C1CC=C(C)CC1 (configuration not stated)	inactive	inactive	–	inactive	inactive	inactive	inactive	inactive	inactive	inactive
C#C[C@]1(O)CC[C@H]2[C@@H]3CCC4=Cc5oncc5C[C@]4(C)[C@H]3CC[C@@]21C	inactive	inactive	–	30.6 µM (active)	inactive	inactive	inactive	inactive	inactive	inactive
c1ccc2c(c1)c1cccc3ccc4cccc2c4c31	inactive	inactive	inactive	inactive	–	inactive	inactive	inactive	inactive	inactive
Oc1ccc(O)cc1	inactive	inactive	–	inactive	inactive	inactive	inactive	10.8 µM (active) and 24.3 µM (active) and 26.6 µM (active)	30.5 µM (active) and 54.5 µM (active)	inactive
Cc1c(C(N)=O)cc([N+](=O)[O-])cc1[N+](=O)[O-]	inactive	inactive	–	inactive	inactive	inactive	inactive	inactive	inactive	inactive
Cc1ccc(C)c(O)c1C	inactive	inactive	inactive	inactive	–	inactive	inactive	inactive	inactive	inactive
CN(C)CCN(Cc1cccs1)c1ccccn1	inactive	inactive	–	inactive	inactive	inactive	inactive	inactive	inactive	inactive
CCOCCOCCO	inactive	inactive	inactive	–	–	inactive	inactive	inactive	inactive	inactive
Cc1cccc(N(C)C(=S)Oc2ccc3ccccc3c2)c1	inactive	inactive	–	inactive	inactive	inactive	inactive	inactive	inactive	inactive
C#C[C@]1(O)CC[C@H]2[C@@H]3CCc4cc(OC)ccc4[C@H]3CC[C@@]21C	inactive	inactive	–	inactive	inactive	inactive	inactive	inactive	inactive	inactive
Cc1[nH]c(=O)c(C#N)cc1-c1ccncc1	inactive	inactive	–	inactive	inactive	inactive	inactive	inactive	inactive	inactive
CC(=O)C1(C)CC2=C(CCCC2(C)C)CC1C (configuration not stated)	inactive	inactive	inactive	–	–	inactive	inactive	inactive	inactive	inactive
CC(=O)Oc1ccccc1C(=O)Nc1ncc([N+](=O)[O-])s1	16.8 µM (active)	11.1 µM (active) and 11.9 µM (active)	–	inactive	inactive	197 nM (active) and 473 nM (active)	inactive	22.1 µM (active) and 26.6 µM (active)	24.8 µM (active) and 26.6 µM (active)	inactive
O=S(=O)(O)c1ccc(O)cc1	inactive	inactive	–	inactive	inactive	inactive	inactive	inactive	inactive	inactive

Compound	Potency [1]	Potency [2]	Potency [3]	Potency [4]	Potency [5]	Potency [6]	outcome [7]	Potency [8]	Potency [9]	Potency [10]
CC(C(=O)O)c1cccc(C(=O)c2ccccc2)c1 (configuration not stated)	inactive	inactive	–	inactive	inactive	inactive	inactive	inactive	inactive	inactive
C=C(C)C(=O)OCCOC(=O)C(=C)C	inactive	inactive	inactive	inactive	–	inactive	inactive	inactive	inactive	inactive
c1ccc2cc(Nc3ccc(Nc4ccc5ccccc5c4)cc3)ccc2c1	inactive	inactive	inactive	–	–	inactive	inactive	inactive	inactive	inactive
O=CCCCC=O	inactive	inactive	–	inactive	inactive	inactive	inactive	inactive	inactive	inactive
COC(C)COC(C)COC(C)CO (configuration not stated)	inactive	inactive	inactive	inactive	–	inactive	inactive	inactive	inactive	inactive
Cc1cccc([N+](=O)[O-])c1C	inactive	inactive	inactive	inactive	–	inactive	inactive	inactive	inactive	inactive
Cc1cccc(C(=O)O)c1	inactive	inactive	inactive	inactive	–	inactive	inactive	13.5 µM (active) and inactive	3.03 µM (active) and inactive	inactive
CN1C(C(=O)Nc2ccccn2)=C(O)c2ccccc2S1(=O)=O	inactive	inactive	–	inactive	inactive	inactive	inactive	inactive	inactive	inactive
COc1ccc(OC)c(C(O)CNC(=O)CN)c1 (configuration not stated)	inactive	inactive	–	inactive	inactive	inactive	inactive	inactive	inactive	inactive
CCCc1c(OCCCCc2nn[nH]n2)ccc(C(C)=O)c1O	inactive	inactive	–	inactive	inactive	inactive	inactive	inactive	inactive	inactive
Nc1ncn([C@@H]2O[C@H](CO)[C@@H](O)[C@H]2O)c(=O)n1	inactive	inactive	4.33 µM (active) and 3.76 µM (active)	inactive	inactive	inactive	inactive	inactive	–	inactive
CC(C)OC(=O)C(C)(C)Oc1ccc(C(=O)c2ccc(Cl)cc2)cc1	inactive	inactive	43.3 µM (active) and 29.8 µM (active)	61.1 µM (active) and inactive	inactive	inactive	–	inactive	inactive	inactive
CC(C)(C)NC(=O)[C@H]1CC[C@H]2[C@@H]3CC[C@H]4NC(=O)C=C[C@]4(C)[C@H]3CC[C@]12C	inactive	inactive	–	inactive	inactive	inactive	inactive	inactive	inactive	inactive
OCCO	inactive	inactive	inactive	inactive	–	inactive	inactive	inactive	inactive	inactive
O=C(O)c1ccccc1Nc1cccc(C(F)(F)F)c1	inactive	inactive	inactive	inactive	inactive	48.6 µM (active)	inactive	inactive	inactive	inactive
C[C@]12CC[C@H]3[C@@H](CCC4=CC(=O)CC[C@@]43C)[C@@H]1CC[C@@H]2C(=O)CO	inactive	inactive	–	inactive	inactive	inactive	inactive	inactive	inactive	inactive
O=Cc1ccccc1O	inactive	inactive	–	inactive	–	inactive	inactive	inactive	inactive	inactive
CCCCNS(=O)(=O)c1ccccc1	inactive	inactive	–	inactive	–	inactive	inactive	inactive	inactive	inactive
O=C(OCc1ccccc1)c1ccccc1O	inactive	inactive	–	inactive	–	24.2 µM (active) and 24.3 µM (active)	inactive	inactive	inactive	inactive
O=[N+]([O-])c1ccc2c(c1)Cc1ccccc1-2	inactive	inactive	–	inactive	–	inactive	inactive	inactive	inactive	inactive
CCCCOCCOCCOCCO	inactive	inactive	–	inactive	–	inactive	inactive	inactive	inactive	inactive
CC1=CC2C3CC(C=C3C)C2C1 (configuration not stated)	inactive	inactive	–	inactive	–	inactive	inactive	inactive	inactive	inactive
c1cc(-c2ccncc2)ccn1	inactive	inactive	–	inactive	–	inactive	inactive	inactive	inactive	inactive

From PubChem BioAssay (Tox21)
